# Experimental data taken from PubChem BioAssay (NCATS).
# Inconclusive results are not listed. Calls of active or inactive are those of the source. Unless noted, calls follow the shape of the full dose curve.
# What was measured:
# [1] = qHTS drug screen for cell cycle checkpoint inhibitors in PARPi-resistant BRCA-mutant ovarian cancer cell lines. (AID 1963452); settings: PEO1/OlaR viability, CellTiter-Glo luminescence, 96 h; for Z-AUC: stronger effect = lower value; also: potency is read from the fitted curve at half-maximal effect
# In short: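 PEO1, PEO4 and PEO1/OlaR ovarian cancer cells, 600 per well, exposed 96 h at 37C to a dilution series. Viability read by CellTiter-Glo luminescence, normalized to DMSO and empty wells; activity summarized as Z-AUC.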
# [2] = qHTS for identification of novel therapeutic agents for treatment of microphthalmiaassociated transcription factor (MiT) renal cell carcinoma (RCC) (AID 1963991); settings: CellTiter-Glo, 48 h; for z-score: stronger effect = lower value; also: potency is read from the fitted curve at half-maximal effect
# In short: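 Curves over 11 concentrations were fitted to CellTiter-Glo luminescence, scaled between empty wells (0%) and DMSO (100%) viability. Cells were UOK109, UOK124 and UOK145 TFE3-fusion RCC lines at 500/well, exposed 48 hours at 37 C.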
# [3] = test system: AA1029; experiment: qHTS profiling for inhibitors of Plasmodium falciparum proliferation (AID 504749; active = well fitted inhibition curve with a large enough effect;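 also: 0% = DMSO vehicle and full inhibition = artemisinin control; nearly all actives have a fitted effect of over 60% in size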); settings: P. falciparum in erythrocytes, SYBR Green DNA, 72 h; series mostly up to 28.7 µM
# In short: (§1)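 Each compound contacts P. falciparum-infected red blood cells for 72 h at 37 C; lysis buffer (Tris, EDTA, saponin, Triton X, SYBR Green I) is added and fluorescence measured next morning; values normalized to controls.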
# [4] = test system: ATS189; experiment: as above; settings: P. falciparum in erythrocytes, SYBR Green DNA, 72 h; series mostly up to 28.7 µM
# In short: as §1
# [5] = as above; settings: P. falciparum in erythrocytes, SYBR Green DNA, 72 h, at 28.7 µM (top of the series)
# In short: as §1
# [6] = test system: 3D7; experiment: as above; settings: P. falciparum in erythrocytes, SYBR Green DNA, 72 h; series mostly up to 28.7 µM
# In short: as §1
# [7] = test system: 7G8; experiment: as above; settings: P. falciparum in erythrocytes, SYBR Green DNA, 72 h; series mostly up to 28.7 µM
# In short: as §1
# [8] = test system: AS120; experiment: as above; settings: P. falciparum in erythrocytes, SYBR Green DNA, 72 h; series mostly up to 28.7 µM
# In short: as §1
# [9] = test system: ATS95; experiment: as above; settings: P. falciparum in erythrocytes, SYBR Green DNA, 72 h; series mostly up to 28.7 µM
# In short: as §1
# [10] = test system: C2A; experiment: as above; settings: P. falciparum in erythrocytes, SYBR Green DNA, 72 h; series mostly up to 28.7 µM
# In short: as §1
# [11] = measured here: PEO1 parental Z-AUC
# [12] = TFE3-RCC UOK109 viability, measured here: UOK109 Z-AUC
# [13] = TFE3-RCC viability, measured here: UOK124 Z-AUC
# [14] = TFE3-RCC viability, measured here: UOK145 Z-AUC
compound,measurement,setting,value
C/C=C(/C)C(=O)O[C@H]1C(C)=C2[C@H]([C@@H]1OC(=O)CCCCCCC)[C@@](C)(OC(C)=O)C[C@H](OC(=O)CCC)[C@@]1(O)[C@H]2OC(=O)[C@@]1(C)O,Potency,[1],9.8 nM (active)
CN(C)[C@@H]1C(=O)C(C(N)=O)=C(O)[C@@]2(O)C(=O)C3=C(O)c4c(O)cccc4[C@@](C)(O)[C@H]3[C@H](O)[C@@H]12,Z-AUC,[1],-0.415 (inactive)
same,Z-AUC,[1]; [11],-0.31
same,Z-AUC,[1]; measured here: PEO4 Z-AUC,0.0838
same,z-score,[2]; [12],2.05
same,z-score,[2]; [13],0.404
same,z-score,[2]; [14],0.671
same,Potency,[3],inactive
same,Potency,[4],inactive
CCCN1CCO[C@@H]2c3cc(O)ccc3OC[C@@H]21,z-score,[2]; [12],0.649
same,z-score,[2]; [13],0.425
same,z-score,[2]; [14],0.561
CCc1c(C(=O)C(N)=O)c2c(OCC(=O)O)cccc2n1Cc1ccccc1,Z-AUC,[1],0.107 (inactive)
same,Z-AUC,[1]; [11],0.125
same,Z-AUC,[1]; measured here: PEO4 Z-AUC,0.188
same,z-score,[2]; [12],-0.00568
same,z-score,[2]; [13],0.644
same,z-score,[2]; [14],-1.8
CN(C)NC(=O)CCC(=O)O,Z-AUC,[1],1.04 (inactive)
same,Z-AUC,[1]; [11],0.492
same,Z-AUC,[1]; measured here: PEO4 Z-AUC,0.93
same,z-score,[2]; [12],0.632
same,z-score,[2]; [13],0.666
same,z-score,[2]; [14],-0.178
CCC(=O)OC1CCC2C3CCC4=CC(=O)CC[C@@]4(C)C3CC[C@]12C (some centres not stated),z-score,[2]; [12],0.231
same,z-score,[2]; [13],0.282
same,z-score,[2]; [14],-0.0668
c1ccc2c(CN3CCNCC3)cccc2c1,Z-AUC,[1],-0.771 (inactive)
same,Z-AUC,[1]; [11],-0.119
same,Z-AUC,[1]; measured here: PEO4 Z-AUC,-0.706
same,z-score,[2]; [12],0.545
same,z-score,[2]; [13],0.291
same,z-score,[2]; [14],0.833
CC(N[C@H]1C[C@H]1c1ccccc1)c1ccc2c(c1)OCCO2 (some centres not stated),z-score,[2]; [12],0.542
same,z-score,[2]; [13],0.0589
same,z-score,[2]; [14],0.597
COc1cc([C@@H]2c3cc4c(cc3[C@@H](O)C3COC(=O)C32)OCO4)cc(OC)c1O (some centres not stated),Z-AUC,[1],-0.729 (inactive)
same,Z-AUC,[1]; [11],-0.507
same,Z-AUC,[1]; measured here: PEO4 Z-AUC,-1.03
same,Potency,[2]; TFE3-RCC UOK109 viability,41.8 nM (active)
same,z-score,[2]; [12],-1.65
same,z-score,[2]; [13],-1.93
same,z-score,[2]; [14],-1.12
C[C@@H]1CC[C@H]2[C@@H](C)C(=O)O[C@@H]3O[C@@]4(C)CC[C@H]1[C@]32OO4,z-score,[2]; [12],0.72
same,z-score,[2]; [13],0.74
same,z-score,[2]; [14],0.344
CC[C@@]1(O)C(=O)OCc2c1cc1n(c2=O)Cc2cc3ccccc3nc2-1,Potency,[1],38.9 nM (active)
same,Z-AUC,[1]; [11],-2.44
same,Z-AUC,[1]; measured here: PEO4 Z-AUC,-1.71
same,Potency,[2]; TFE3-RCC UOK109 viability,590 nM (active)
same,z-score,[2]; [12],-1.89
same,z-score,[2]; [13],-3.04
same,z-score,[2]; [14],-3.18
CCOP(=O)(OCC)C(C)NC(=O)N(CCCl)N=O (configuration not stated),Z-AUC,[1],1.21 (inactive)
same,Z-AUC,[1]; [11],0.417
same,Z-AUC,[1]; measured here: PEO4 Z-AUC,0.472
same,z-score,[2]; [12],0.0132
same,z-score,[2]; [13],-0.441
same,z-score,[2]; [14],0.402
C#CC1(O)CCC2C3CCC4=CC(=O)CCC4(C)C3CCC21C (configuration not stated),Z-AUC,[1],0.597 (inactive)
same,Z-AUC,[1]; [11],0.372
same,Z-AUC,[1]; measured here: PEO4 Z-AUC,0.608
same,z-score,[2]; [12],0.285
same,z-score,[2]; [13],0.199
same,z-score,[2]; [14],0.147
same,"activity, negative = inhibition",[5]; parasite line A,7.72% (inactive)
same,"activity, negative = inhibition",[5]; parasite line B,0.354% (inactive)
same,Potency,[6],inactive
same,Potency,[7],inactive
same,Potency,[3],inactive
same,Potency,[8],inactive
same,Potency,[4],inactive
same,Potency,[9],inactive
same,Potency,[10],inactive
CC(=Cc1csc(C)n1)[C@@H]1C[C@H]2O[C@@H]2CCC[C@H](C)[C@@H](O)[C@@H](C)C(=O)C(C)(C)[C@@H](O)CC(=O)O1,z-score,[2]; [12],-3.27
same,z-score,[2]; [13],-1.59
same,z-score,[2]; [14],-2.88
C#C[C@]1(O)C=C[C@@H]2[C@@H]3CCC4=CC(=O)CC[C@@H]4[C@H]3CC[C@@]21CC,z-score,[2]; [12],1.02
same,z-score,[2]; [13],0.666
same,z-score,[2]; [14],-1.42
Clc1ccccc1C(c1ccccc1)(c1ccccc1)n1cccn1,Z-AUC,[1],0.364 (inactive)
same,Z-AUC,[1]; [11],0.863
same,Z-AUC,[1]; measured here: PEO4 Z-AUC,1.14
same,z-score,[2]; [12],-0.446
same,z-score,[2]; [13],0.841
same,z-score,[2]; [14],-1.28
O=c1[nH]c2ccc(Cl)cc2c(N[C@@H]2CN3CCC2CC3)c1-c1nc2ccccc2[nH]1,Z-AUC,[1],-1.21 (inactive)
same,Z-AUC,[1]; [11],-1.35
same,Z-AUC,[1]; measured here: PEO4 Z-AUC,-1.24
same,Potency,[2]; TFE3-RCC UOK109 viability,3720 nM (active)
same,z-score,[2]; [12],-0.938
same,z-score,[2]; [13],-2.71
same,z-score,[2]; [14],-1.04
CC[C@@H](C(N)=O)N1CCCC1=O,Z-AUC,[1],-0.418 (inactive)
same,Z-AUC,[1]; [11],-0.901
same,Z-AUC,[1]; measured here: PEO4 Z-AUC,-0.237
same,z-score,[2]; [12],1.12
same,z-score,[2]; [13],0.779
same,z-score,[2]; [14],0.655
C[C@H]([C@H](O)CCC(C)(C)O)[C@H]1CC[C@@]2(O)C3=CC(=O)[C@@H]4C[C@@H](O)[C@@H](O)C[C@]4(C)[C@@H]3CC[C@]12C,z-score,[2]; [12],0.847
same,z-score,[2]; [13],0.683
same,z-score,[2]; [14],-2.52
CSCC[C@@H](NC(=O)[C@@H](Cc1ccccc1)NC(=O)CNC(=O)CNC(=O)[C@@H](N)Cc1ccc(O)cc1)C(=O)O,Z-AUC,[1],1.29 (inactive)
same,Z-AUC,[1]; [11],1.17
same,Z-AUC,[1]; measured here: PEO4 Z-AUC,1.05
same,z-score,[2]; [12],0.576
same,z-score,[2]; [13],0.642
same,z-score,[2]; [14],1.12
Cc1ccccc1-n1c(Cn2cnc3c(N)ncnc32)nc2cccc(C)c2c1=O,Z-AUC,[1],-0.47 (inactive)
same,Z-AUC,[1]; [11],0.542
same,Z-AUC,[1]; measured here: PEO4 Z-AUC,0.532
same,Potency,[2]; TFE3-RCC UOK109 viability,235 nM (active)
same,z-score,[2]; [12],-2.22
same,z-score,[2]; [13],-1.13
same,z-score,[2]; [14],-1.88
O=C(Nc1ccncc1)C(=O)c1cn(Cc2ccc(Cl)cc2)c2ccccc12,Z-AUC,[1],-0.51 (inactive)
same,Z-AUC,[1]; [11],-1.11
same,Z-AUC,[1]; measured here: PEO4 Z-AUC,-0.872
same,Potency,[2]; TFE3-RCC UOK109 viability,469 nM (active)
same,z-score,[2]; [12],-1.08
same,z-score,[2]; [13],-1.43
same,z-score,[2]; [14],-1.01
C[C@H]1CCCC=CC2C[C@H](O)C[C@@H]2[C@H](O)C=CC(=O)O1 (some centres not stated),z-score,[2]; [12],-3.99
same,z-score,[2]; [13],-3.69
same,z-score,[2]; [14],-5.31
CC1=C(O)C(=O)C=C2C1=CC=C1[C@@]2(C)CC[C@@]2(C)[C@@H]3C[C@](C)(C(=O)O)CC[C@]3(C)CC[C@]12C,Z-AUC,[1],-0.53 (inactive)
same,Z-AUC,[1]; [11],-1.33
same,Z-AUC,[1]; measured here: PEO4 Z-AUC,-0.972
same,Potency,[2]; TFE3-RCC UOK109 viability,2640 nM (active)
same,z-score,[2]; [12],-1.17
same,z-score,[2]; [13],-1.16
same,z-score,[2]; [14],-1.07
